Results from PubChem BioAssay AID1159580 (chemical genetic matrix, 2015).
In all, about 5,500 compounds went through this assay and about 2,000 (36%) were called active. Another 18% or so got no clear call; they are omitted. No stated cut-off is given here; in the data, active means normalized growth mostly below about 0.91 (no sharp cut-off); inconclusive means no clear call, values can overlap the other calls; inactive means mostly above about 0.92. The list shows a part of the results.

Assay: chemical genetic growth profiling, strain panel (AID 1159580);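 further: tested at 20 µM; growth read once vehicle control cultures reached saturation at 30 °C; 1 = growth at the plate median or of vehicle wells; lower values mean less growth of the strain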
Conditions: S. cerevisiae deletion strains, growth OD
[1] = locus YCL061C, strain MRC1, active compounds read low
[2] = locus YHR030C, strain SLT2, active compounds read low

Measured: normalized growth

COc1cc(N=Cc2ccc3c(c2)OCO3)c(OC)cc1Cl
inactive: locus YAL013W, strain DEP1, active compounds read low 1.01 | locus YBR229C, strain ROT2, active compounds read low 1.01 | [1] 1 | locus YDL101C, strain DUN1, active compounds read low 0.984 | locus YDR150W, strain NUM1, active compounds read low 0.91 | locus YEL061C, strain CIN8, active compounds read low 1.04 | locus YGR078C, strain PAC10, active compounds read low 0.994 | locus YGR229C, strain SMI1, active compounds read low 1.01 | [2] 0.982 | locus YHR087W, strain rtc3, active compounds read low 0.989 | locus YJR043C, strain POL32, active compounds read low 1 | locus YJR075W, strain HOC1, active compounds read low 0.983 | locus YLR039C, strain RIC1, active compounds read low 0.97 | locus YLR058C, strain SHM2 (second series), active compounds read low 1 | locus YLR085C, strain ARP6, active compounds read low 1.04 | locus YLR262C, strain YPT6, active compounds read low 0.99 | locus YML094W, strain GIM5, active compounds read low 1.02 | locus YMR219W, strain ESC1, active compounds read low 0.991 | locus YMR263W, strain SAP30, active compounds read low 0.939 | locus YMR307W, strain GAS1, active compounds read low 1.05 | locus YNL128W, strain TEP1, active compounds read low 1.01 | locus YNL153C, strain GIM3, active compounds read low 0.988 | locus YNL298W, strain CLA4 (second series), active compounds read low 1.01 | locus YNL322C, strain KRE1, active compounds read low 1 | locus YNR030W, strain Alg12, active compounds read low 1.01 | locus YPL055C, strain LGE1, active compounds read low 0.998 | locus YPL241C, strain CIN2, active compounds read low 1.02 | locus YPR135W, strain CTF4, active compounds read low 0.973

CCC(COC(=O)c1cc(OC)c(OC)c(OC)c1)(c1ccccc1)N(C)C (stereo not drawn)
inactive: locus YAL021C, strain ccr4, active compounds read low 0.969 | locus YAL026C, strain drs2, active compounds read low 0.994 | locus YAL030W, strain snc1, active compounds read low 0.985 | locus YBL061C, strain skt5, active compounds read low 0.993 | locus YBR009C, strain hhf1, active compounds read low 1.01 | locus YBR023C, strain chs3, active compounds read low 0.98 | locus YBR171W, strain sec66, active compounds read low 0.961 | locus YBR231C, strain swc5, active compounds read low 0.985 | locus YBR279W, strain paf1, active compounds read low 0.975 | locus YCL011C, strain gbp2, active compounds read low 0.969 | locus YCL016C, strain dcc1, active compounds read low 0.99 | [1] 0.987 | locus YCL069W, strain vba3, active compounds read low 0.988 | locus YCR088W, strain abp1, active compounds read low 0.979 | locus YDL005C, strain med2, active compounds read low 0.977 | locus YDL040C, strain nat1, active compounds read low 0.978 | locus YDR001C, strain nth1, active compounds read low 0.974 | locus YDR069C, strain doa4, active compounds read low 0.992 | locus YDR137W, strain rgp1, active compounds read low 0.925 | locus YDR159W, strain sac3, active compounds read low 0.986 | locus YDR195W, strain ref2 0.984 | locus YDR297W, strain sur2, active compounds read low 0.971 | locus YDR334W, strain swr1, active compounds read low 0.938 | locus YDR335W, strain msn5, active compounds read low 0.969 | locus YDR392W, strain spt3, active compounds read low 0.753 | locus YEL003W, strain gim4, active compounds read low 0.967 | locus YEL037C, strain rad23, active compounds read low 0.983 | locus YEL061C, strain CIN8 (second series), active compounds read low 0.985 | locus YER015W, strain faa2, active compounds read low 0.986 | locus YER016W, strain bim1, active compounds read low 0.983 | locus YER111C, strain swi4, active compounds read low 0.983 | locus YER155C, strain BEM2 (second series), active compounds read low 0.97 | locus YFR010W, strain ubp6, active compounds read low 0.984 | locus YGL167C, strain pmr1, active compounds read low 0.976 | locus YGL173C, strain kem1, active compounds read low 0.985 | locus YGL227W, strain vid30, active compounds read low 0.99 | locus YGL240W, strain doc1, active compounds read low 0.972 | locus YGL253W, strain hxk2, active compounds read low 0.994 | locus YHR013C, strain ard1, active compounds read low 0.937 | locus YHR027C, strain rpn1, active compounds read low 0.969 | [2] 0.976 | locus YHR079C, strain IRE1, active compounds read low 0.985 | locus YHR142W, strain chs7, active compounds read low 0.952 | locus YJL092W, strain hpr5, active compounds read low 0.973 | locus YJL095W, strain BCK1 (second series), active compounds read low 0.981 | locus YJL095W, strain BCK1, active compounds read low 0.98 | locus YJL115W, strain asf1, active compounds read low 0.957 | locus YJL129C, strain trk1, active compounds read low 0.938 | locus YJL154C, strain vps35, active compounds read low 0.979 | locus YJL164C, strain tpk1, active compounds read low 0.966 | locus YJL166W, strain qcr8, active compounds read low 0.969 | locus YJL187C, strain SWE1, active compounds read low 0.988 | locus YJR066W, strain TOR1, active compounds read low 0.924 | locus YKL160W, strain elf1, active compounds read low 0.959 | locus YKR026C, strain gcn3, active compounds read low 0.983 | locus YKR091W, strain srl3, active compounds read low 0.976 | locus YLL001W, strain dnm1, active compounds read low 0.985 | locus YLL026W, active compounds read low 0.975 | locus YLL041C, strain sdh2, active compounds read low 0.964 | locus YLR027C, strain aat2, active compounds read low 0.974 | locus YLR113W, strain HOG1, active compounds read low 0.995 | locus YLR221C, strain rsa3, active compounds read low 0.951 | locus YLR258W, strain gsy2, active compounds read low 0.991 | locus YLR262C, strain YPT6 (second series), active compounds read low 0.933 | locus YLR320W, strain mms22, active compounds read low 0.942 | locus YLR342W, strain FKS1, active compounds read low 0.983 | locus YLR357W, strain rsc2, active compounds read low 0.966 | locus YLR370C, strain arc18, active compounds read low 0.997 | locus YLR384C, strain iki3, active compounds read low 0.976 | locus YML120C, strain ndi1, active compounds read low 0.957 | locus YMR058W, strain fet3, active compounds read low 0.979 | locus YMR125W, strain sto1, active compounds read low 0.97 | locus YMR129W, active compounds read low 0.978 | locus YMR205C, strain PFK2, active compounds read low 1.02 | locus YMR231W, strain pep5, active compounds read low 0.999 | locus YNL071W, strain lat1, active compounds read low 0.921 | locus YNL183C, strain NPR1, active compounds read low 0.939 | locus YNL209W, strain ssb2, active compounds read low 0.98 | locus YNL248C, strain rpa49, active compounds read low 0.945 | locus YNL322C, strain KRE1 (second series), active compounds read low 0.972 | locus YNR049C, strain mso1, active compounds read low 0.973 | locus YOR001W, strain rrp6, active compounds read low 0.913 | locus YOR070C, strain gyp1, active compounds read low 0.978 | locus YOR080W, strain dia2, active compounds read low 0.977 | locus YOR083W, strain WHI5, active compounds read low 0.952 | locus YOR106W, strain vam3, active compounds read low 0.957 | locus YOR231W, strain MKK1, active compounds read low 0.988 | locus YOR265W, strain rbl2, active compounds read low 0.976 | locus YOR270C, strain vph1, active compounds read low 0.955 | locus YOR290C, strain snf2, active compounds read low 0.925 | locus YPL051W, strain arl3, active compounds read low 0.954 | locus YPL078C, strain atp4, active compounds read low 0.946 | locus YPL106C, strain sse1, active compounds read low 0.941 | locus YPL240C, strain hsp82, active compounds read low 0.961 | locus YPL256C, strain CLN2, active compounds read low 0.966
